# Assay results published in the OligoGym collection.
# Molecular target: IL16
# Assay: pooled miR-30 sensor sort-seq; sequence = guide strand
# Conditions: shRNA
# Also: reference of the scale not given here.
row,Sequence,sensor-assay potency score (higher = more potent)
1,TTTCTAGATCTGCTCCTCCTGC,-0.608
2,TGATTCACCATTGAGCTCCAGA,-0.0119
3,TAGATCAGGAACACTGCTGGGC,0.521

# Molecular target: IL18RAP
# Assay: as above
# Conditions: shRNA
row,Sequence,sensor-assay potency score (higher = more potent)
1,TATTTTCTGATTCTGCTCGGAC,-0.239
2,TTTCTGTTCTACTGAGTCCTTT,-0.456
3,TTGTAGTTCAAAGATACTGGGT,-0.0545
4,ATAAACTTCATCCACTACGATT,-1.45
5,TTAACTTCTAAAATCATCTTGA,1
6,TTTGAATTTCCTATCAGCCTGA,0.608
7,TTTCAGTGTTTGATCATCCAAG,-0.42
8,TCATCTTGACACAACAGGCTAC,0.09
9,TCTCACTTGAACAACAGCTCTG,0.299
10,TTGGACATCAGATAGGTCGTTA,0.111
11,TTCTGTTCTACTGAGTCCTTTC,-0.716
12,TTGTTTTCTAAAACATCAGGAA,-0.521

# Molecular target: IL32
# Assay: as above
# Conditions: shRNA
row,Sequence,sensor-assay potency score (higher = more potent)
1,TAGGACTTGTCACAAAAGCTCT,-1.15
2,TGCGGGATCCTCAACATCCGGG,-0.63
3,TTTTATCATAAAATCTTTCTAT,-0.484
4,TTTATCATAAAATCTTTCTATG,-1.15
5,TTTGAAGTCGTCCTCCAGCTCT,-0.749
6,TAGGACTGGAAAGAGGACATGA,0.275
7,ATAAAATCTTTCTATGGCCTGG,-0.133
8,TAGAGGAGTGAGCTCTGGGTGC,-1.21
9,TTTTTCAAGTAGAGGAGTGAGC,-0.743
10,TAAAATCTTTCTATGGCCTGGT,0.537
11,TGAAGTCGTCCTCCAGCTCTGC,-1.04
12,TTGCGGGATCCTCAACATCCGG,-1.68

# Molecular target: IL5
# Assay: as above
# Conditions: shRNA
row,Sequence,sensor-assay potency score (higher = more potent)
1,TTTGACTCTCCAGTGTGCCTAT,-0.108
2,TTGCACAGTTTGACTCTCCAGT,-0.479
3,TTTTATGTACAGGAACAGGAAT,-1.18
4,TCTTTCACCAATGCACTTGTGG,-0.0823
5,TTGAATAGTCTTTCCACAGTAC,0.569
6,TTCTTTATTAAGGACAAGTTTT,-1.48
7,TTCTTCAGTGCACAGTTGGTGA,-1.09
8,TATTTCTTTATTAAGGACAAGT,-0.457
9,TACAGGAACAGGAATCCTCAGA,-0.449
10,TACACCAAGAAACTCTTGCAGG,-0.92
11,TTTTGAATAGTCTTTCCACAGT,-0.99
12,TTACTCTCCGTCTTTCTTCTCC,0.308
